# Measurements published in the supplement of paper PMC13380429.
# Unmarked numbers belong to inactive results.
# Test system: Vero E6 infected with SARS-CoV-2
# Assay: inhibition of SARS-CoV-2 cytopathic effect; higher = more antiviral protection, active = above 15
# Conditions: 48 h
Structure (SMILES),inhibition of SARS-CoV-2 cytopathic effect (1 nM) [%],inhibition of SARS-CoV-2 cytopathic effect (8.33 nM) [%],inhibition of SARS-CoV-2 cytopathic effect (100 nM) [%],inhibition of SARS-CoV-2 cytopathic effect (833.33 nM) [%],inhibition of SARS-CoV-2 cytopathic effect (10000 nM)
CC(C)c1cc(-c2n[nH]c(=O)n2-c2ccc3c(ccn3C)c2)c(O)cc1O [ganetespib],-2.33,-3.79,-1.43,-1.16,-7.9%
CS(=O)(=O)OC[C@H](O)[C@@H](O)COS(C)(=O)=O [treosulfan],0.41,0.48,-0.46,0.71,1.56%
N[C@H](C(=O)O)c1cc(O)no1 [ibotenic-acid],2.28,1.34,0.56,-0.13,-0.16%
CN1CCC2=C(C1)C(c1ccccc1)c1ccccc12 (stereo not given) [phenindamine],-1.14,-0.54,0.73,2.57,1.5%
CCC(N)C(O)c1ccc(O)c(O)c1 (stereo not given) [ethylnorepinephrine],-0.61,0.7,0.54,-1.28,-0.69%
Cc1cc(-c2nc(-c3ccc(OC(F)(F)F)cc3)no2)nn1Cc1ccnc(N2CCN(C3CC3)CC2)c1,0.33,-2.02,-12.6,0.7,-8.83%
O=C(Nc1ccccc1Br)N[C@@H]1CCN(c2ccc(C(F)(F)F)cn2)C1,3.02,3.06,1.72,3.42,1.82%
O=C1Nc2ccc(I)cc2C1=Cc1cc(Br)c(O)c(Br)c1,2.36,0.05,1.54,2.76,8.55%
CC(C)c1cc(-c2ccc(F)c3ccccc23)nc(N)n1,0.6,1.62,-1.61,-3.71,-2.34%
O=C(NCCCN1CCCCCC1)C(c1ccccc1)C1CCCCC1 (stereo not given),-0.49,0.99,0.31,-2.41,-8.06%
CC(=O)N(O)[C@@H]1c2cc(C#N)ccc2OC(C)(C)[C@H]1O,-2.54,0.31,1.05,0.36,3.02%
c1ccc2c(c1)CCCC2C1=NCCN1 (stereo not given) [tetrahydrozoline],0.31,-1.09,2.06,1.39,0.27%
O[C@@H](CN1CCNCC1)Cn1c2ccc(Br)cc2c2cc(Br)ccc21 [BAX-channel-blocker],10.2,4.29,2.27,2.49,-21.9%
O=C(Nc1ccc(CN2CCOCC2)cc1)c1ccc(-c2cccc(Cl)c2)o1,0.42,-1.17,0.17,0.72,-0.79%
Nc1nc2[nH]cc(CCc3ccc(C(=O)N[C@@H](CCC(=O)O)C(=O)O)cc3)c2c(=O)[nH]1 [pemetrexed],-1.03,0.64,1.39,-2.48,-1.3%
O=C1c2ccccc2-c2c(NCCc3ccccc3)c(=O)[nH]c3cccc1c23,-0.39,1.98,0.01,2.52,1.12%
Cc1nnc2n1-c1sc(CCC(=O)N3CCOCC3)cc1C(c1ccccc1Cl)=NC2 [apafant],2.67,-1.44,0.93,1.94,29% (active)
CO[C@H]1/C=C/O[C@@]2(C)Oc3c(C)c(O)c4c(O)c(c(/C=N/N5CCN(C)CC5)c(O)c4c3C2=O)NC(=O)/C(C)=C\C=C\[C@H](C)[C@H](O)[C@@H](C)[C@@H](O)[C@@H](C)[C@H](OC(C)=O)[C@@H]1C [rifampin],-3.64,-3.69,-2.5,-3.32,-1.54%
C=CC(=O)O [acrylate],0.49,-3.42,-3.82,4.25,-1.97%
C=CCc1ccc(O)c(-c2cc(CC=C)ccc2O)c1 [magnolol],-1.26,1.55,1.32,-2.87,-1.19%

Structure (SMILES),inhibition of SARS-CoV-2 cytopathic effect (1 nM) [%],inhibition of SARS-CoV-2 cytopathic effect (8.33 nM) [%],inhibition of SARS-CoV-2 cytopathic effect (100 nM) [%],inhibition of SARS-CoV-2 cytopathic effect (833.33 nM) [%],inhibition of SARS-CoV-2 cytopathic effect (10000 nM)
C[C@@H]1NC(C)(C)CO[C@@]1(O)c1cccc(Cl)c1 [radafaxine],-2.6,3.35,6.44,7.12,-0.21%
COC(=O)c1cnn(-c2ccc(F)cc2F)c1/C=N/NC(=S)NC(C)(C)C,-1.1,0.05,2.03,3.03,6.39%
[I-].[K+] [potassium-iodide],-3.24,-3.7,-1.59,0.38,-1.54%
Cc1ccc(C(=O)N(CCCN)[C@@H](c2nc3cc(Cl)ccc3c(=O)n2Cc2ccccc2)C(C)C)cc1 [ispinesib],0.51,-1.24,-2,-2.99,-4.72%
CC[C@]12CCCN3CCc4c(n(c5ccccc45)C(=O)C1)[C@@H]32 [vinburnine],-4.83,-3.72,-1.1,0.35,-0.52%
CC(C)N(C[C@H]1O[C@@H](n2cnc3c(N)ncnc32)[C@H](O)[C@@H]1O)[C@H]1C[C@@H](CCc2nc3cc(C(C)(C)C)ccc3[nH]2)C1,1.37,1.4,1.55,3.8,4.66%
COc1cccc2c1C(=O)c1c(O)c3c(c(O)c1C2=O)C[C@@](O)(/C(CO)=N/NC(=O)CCCCCN1C(=O)C=CC1=O)C[C@@H]3O[C@H]1C[C@H](N)[C@H](O)[C@H](C)O1 [aldoxorubicin],-2.6,-0.32,0.6,4.67,-1.37%
CCN(CC)C(=S)S [ditiocarb-sodium-trihydrate],0.85,-0.21,0.86,-0.23,23.6% (active)
O=C(O)[C@H]1O[C@@H](Oc2cc3oc(-c4ccccc4)cc(=O)c3c(O)c2O)[C@H](O)[C@@H](O)[C@@H]1O [baicalin],2.44,-0.79,-1.89,-5.03,2.97%
O=C(C1CCCCC1)N1CC(=O)N2CCc3ccccc3C2C1 (stereo not given) [praziquantel],-1.8,0.08,1.39,2.67,0.6%
C[C@@H]1C[C@H]2[C@@H]3C[C@H](F)C4=CC(=O)C=C[C@]4(C)[C@@]3(F)[C@@H](O)C[C@]2(C)[C@@]1(O)C(=O)COC(=O)C(C)(C)C [flumethasone-pivalate],-0.06,-2.13,-1.68,-1.81,6.04%
CCCS(=O)(=O)Nc1ccc(F)c(C(=O)c2c[nH]c3ncc(-c4ccc(Cl)cc4)cc23)c1F [vemurafenib],3.98,1.81,-0.86,2.45,4.29%
COc1cc2ncnc(Nc3ccc(Oc4ccccc4)cc3)c2cc1OC [SRC-kinase-inhibitor-I],14.1,2.88,0.56,-4.38,-9.32%
O=C(O)CCC(=O)C(=O)O [2-oxoglutaric-acid],-3.15,-0.14,1.87,0.16,-2.21%
COc1cc(-n2cnc3cc(-c4ccc(Cl)cc4)sc3c2=O)ccc1OCCN1CCCC1,-1.24,0.96,0.81,-2.38,49.9% (active)
CCCc1cc(=O)[nH]c(=S)[nH]1 [propylthiouracil],3.65,-8.68,2.66,2.01,-1.99%
CCOC(=O)N1CCC(=C2c3ccc(Cl)cc3CCc3cccnc32)CC1 [loratadine],1.77,0.5,0.11,-0.88,-4.61%
Cn1c(-c2ccccc2)nnc1S(C)(=O)=O,2.45,-0.41,0.33,-0.57,2.92%
CC[C@H](C)C(=O)O[C@H]1C[C@H](O)C=C2C=C[C@H](C)[C@H](CC[C@@H](O)C[C@@H](O)CC(=O)O)[C@H]21,0.27,3.73,2.53,6.3,1.69%
